Here are results for 40 compounds from PubChem BioAssay (NCATS).

Structures are written as SMILES. Values joined by “and” are separate entries in the source; they are usually repeats but may differ in a detail not shown here. Equal values may be shown once. Inconclusive results are not listed. A call without a number means that no potency is given here. Active and inactive are the calls of the source. Calls come from the whole dose curve; as a rule, active = well fitted inhibition curve with a large enough effect; inconclusive = small, poorly fitted or top-dose-only effect; inactive = no such curve, though single readings can be large or run the other way.

This assay is described as follows: Primary qHTS for inhibitors of nuclear receptor binding SET domain protein 2 (NSD2) in an RCH-ACV wild type WT cells (2C) (AID 1645877). Note: nearly all actives have a fitted effect of over 70% in size. Conditions: RCH-ACV (leukaemia line) NSD2 WT (2C) viability, CellTiter-Glo, 72 h; series mostly up to 44.9 µM. The text has this: Assay Provider: Jonathan D. Licht, MD
University of Florida College of Medicine, Gainesville, FL
Mutations in epigenetic regulators are common in relapsed pediatric acute lymphoblastic leukemia (ALL). Here, we uncovered the mechanism underlying the relapse of ALL driven by an activating mutation of the NSD2 histone methyltransferase (p.E1099K). […] Correction of this mutation restored glucocorticoid sensitivity. The transcriptional response to glucocorticoids was blocked in NSD2 mutant cells due to depressed glucocorticoid receptor (GR) levels and the failure of glucocorticoids to autoactivate GR expression. […] Pre-treatment of NSD2 p.E1099K cell lines and PDX samples with PRC2 inhibitors reversed glucocorticoid resistance in vitro and in vivo.
High-throughput drug screening of isogenic RCH-ACV cell lines was performed at the National Center for Advancing Translational Science (NCATS), National Institutes of Health as previously described (1). Briefly, isogenic RCH-ACV NSD2 p.E1099K mutant (9B) and WT cells (2C) were plated at 500 cells/well in a 1536-well plate with a 72-hour incubation with compounds prior to addition of CellTiter-Glo to assess cell viability. NCATS libraries screened include: NPC, MIPE 5.0, Kinase and NPACT. To determine compound activity in the qHTS assay, the concentration-response data for each sample was plotted and modeled by a four-parameter logistic fit yielding IC50 and efficacy (maximal response) values. The area under the curve (AUC) of the dose-response curve ensures both efficacy (magnitude of cell killing) and potency (concentration that elicits cell killing) are accounted for in the analysis of activity.
1. Tobie D Lee, Olivia W Lee, Kyle R Brimacombe, Lu Chen, Rajarshi Guha, Sabrina Lusvarghi, Bethilehem G Tebase, Carleen Klumpp-Thomas, Robert W Robey, Suresh V Ambudkar, Min Shen, Michael M Gottesman, Matthew D Hall. A High-Throughput Screen of a Library of Therapeutics Identifies Cytotoxic Substrates of P-glycoprotein. Mol Pharmacol. 2019, Nov;96(5):629-640.
(Quantitative high-throughput screening tests each substance at several concentrations.)
As for `N[C@@H](CSCCCO)C(=O)O`, the Potency entry was “inactive”.
On to `OCC(CO)N[C@H]1C[C@](O)(CO)[C@@H](O)[C@H](O)[C@H]1O`, for which the Potency result was “inactive”.
On the same count and under the same terms, under `NS(=O)(=O)c1cc2c(cc1Cl)NC(CSCc1ccccc1)=NS2(=O)=O` stands “inactive”.
As for `C[C@]12CC[C@@H]3c4ccc(O)cc4CC[C@H]3[C@@H]1CC[C@@H]2OC(=O)CCC1CCCC1`, the Potency entry is “inactive”.
For `C[C@@H]1CC[C@@]2(OC1)O[C@H]1C[C@H]3[C@@H]4CC[C@H]5C[C@@H](O)CC[C@]5(C)[C@H]4CC(=O)[C@]3(C)[C@H]1[C@@H]2C`, the outcome is “inactive [at 4.96 µM]”.
As for `CN1[C@@H]2CC[C@H]1CC(OC(=O)C(O)c1ccccc1)C2` (stereo not given in full), the Potency result was “inactive”.
Consider `C[C@@H]1C[C@H]2[C@@H]3C[C@H](F)C4=CC(=O)C=C[C@]4(C)[C@@]3(F)[C@@H](O)C[C@]2(C)[C@@]1(O)C(=O)CO`, for which the Potency was 2.7 nM (active) and 5.2 nM (active).
Regarding `CC(=O)Nc1ccc(/C=N/NC(N)=S)cc1`, the Potency was 16.8 µM (active).
Take `CC(O)COc1ccccc1` (stereo not given): the Potency entry was “inactive”.
In the case of `Cn1c(=O)c2c(ncn2CC2OCCO2)n(C)c1=O`, the Potency entry was “inactive”.
Take `CCC(=O)Nc1ccc(O)cc1`: the Potency entry is “inactive”.
As for `CN(C)CCOC(C)(c1ccccc1)c1ccccn1` (stereo not given), the Potency entry was “inactive”.
Consider `CN1CCC[C@@H]1Cc1c[nH]c2ccc(CCS(=O)(=O)c3ccccc3)cc12`, for which the Potency result is “inactive”.
Take `CN(C)CC[C@@H](c1ccc(Cl)cc1)c1ccccn1`: the Potency entry is “inactive”.
As for `O=C1Nc2ccc(Cl)cc2[C@@](C#CC2CC2)(C(F)(F)F)O1`, the Potency was 20.9 µM (active) and 26.3 µM (active).
In the case of `C=CCn1c(=O)n([C@@H]2O[C@H](CO)[C@@H](O)[C@H]2O)c2nc(N)[nH]c(=O)c21`, the Potency result is “inactive”.
For the compound `Cc1cc2nc3c(=O)[nH]c(=O)nc-3n(C[C@H](O)[C@H](O)[C@H](O)CO)c2cc1C`, the Potency result is “inactive”.
In the case of `CN(N=O)C(=O)N[C@@H]1[C@@H](O)[C@H](O)[C@@H](CO)O[C@@H]1O`, the Potency result was “inactive”.
`Cc1cccc(Nc2cc(Cl)nc(SCC(=O)O)n2)c1C`: the Potency result is “inactive”.
With `CCCCN1CCCC[C@H]1C(=O)Nc1c(C)cccc1C`, the Potency entry is “inactive”.
For `N[C@H]1C(O)O[C@H](CO)[C@@H](O)[C@@H]1O` (stereo not given in full), the Potency result is “inactive”.
On to `CCOc1nc2cccc(C(=O)O)c2n1Cc1ccc(-c2ccccc2-c2nn[nH]n2)cc1`, for which the Potency entry was “inactive”.
As for `CC(C)(O)c1ccccc1CC[C@@H](SCC1(CC(=O)O)CC1)c1cccc(/C=C/c2ccc3ccc(Cl)cc3n2)c1`, the Potency entry is “inactive”.
Regarding `NC(=O)N/N=C/c1ccc([N+](=O)[O-])o1`, the Potency is 24.3 µM (active).
In the case of `Cc1cc(O)cc2c1O[C@](C)(CCC[C@H](C)CCC[C@H](C)CCCC(C)C)CC2`, the Potency result is “inactive”.
For the compound `CCCCC(CC)COC(=O)c1ccccc1O` (stereo not given), the Potency entry is “inactive”.
With `CC(=O)OCC(=O)[C@@]1(O)CC[C@H]2[C@@H]3CCC4=CC(=O)CC[C@]4(C)[C@H]3C(=O)C[C@@]21C`, the Potency result is “inactive”.
Turning to `CCC(=O)c1ccc(O)cc1`, the Potency entry was “inactive”.
Still for that read-out and setting: under `CC1CC(OC(=O)C(O)c2ccccc2)CC(C)(C)N1C` (stereo not given) stands “inactive”.
For the compound `NCCNCCNCCNCCN`, the activity change, negative = cell killing was -16.9% [at 9.23 µM] (inactive).
`C[C@H]1O[C@H](O[C@H]2[C@H](O)[C@@H](O)[C@@H](O[C@H]3[C@H](O)[C@@H](O)[C@H](O)O[C@@H]3CO)O[C@@H]2CO)[C@H](O)[C@@H](O)[C@@H]1N[C@H]1C=C(CO)[C@@H](O)[C@H](O)[C@H]1O`: the Potency result was “inactive”.
Same read-out and setting: with `CCCCOc1cc(C(=O)OCCN(CC)CC)ccc1N` the entry was “inactive”.
Same read-out and setting: with `O=C(O)[C@H](O)c1ccccc1` the entry was “inactive”; with `CCN(CC)CCNC(=O)c1cc(Cl)c(N)cc1OC`, “inactive”; with `O=C1O[C@H]([C@@H](O)CO)C(O)=C1O`, “inactive”.
For `NC1[C@H]2CN(c3nc4c(cc3F)c(=O)c(C(=O)O)cn4-c3ccc(F)cc3F)C[C@@H]12` (stereo not given in full), the Potency is 5.31 µM (active).
Same read-out and setting: under `CCCCCCCCCCCCOS(=O)(=O)O` stands “inactive”; under `CC(C)(C)NCC(O)COc1ccc(NC(=O)NC2CCCCC2)cc1` (stereo not given), “inactive”; under `O=C(O)c1ccccc1-c1ccc(C(F)(F)F)cc1`, “inactive”.
Regarding `CC1=C(C/C=C(\C)CCC[C@H](C)CCC[C@H](C)CCCC(C)C)C(=O)c2ccccc2C1=O`, the Potency entry was “inactive”.
